Compound activity (PubChem)
Pemphigus Ab inh – inhibitors of pemphigus antibody binding to DSG3, primary screen, biochemical, bead-based, flow cytometry, scFv-GFP; Desmoglein-3 (Homo sapiens), P32926; DSG3-coupled beads, scFv-anti-DSG3-GFP binding; active compounds read low; binding (percent of control), % at 10 µM; actives 0.48% (n = 310,000);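 active = binding more than 3 SD below its plate's average and above zero; inconclusive = below that plate limit but binding exactly zero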;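 also: hits lower antibody fragment binding to DSG3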
NTR1 agonist – agonists of human NTR1, primary screen, imaging, U2OS cells, beta-arrestin-GFP, high content; Neurotensin receptor type 1 (Homo sapiens), P30989; NTR1-U2OS beta-arrestin-GFP spot imaging, agonist mode; activation, % at 20 µM; actives 0.17% (n = 330,000);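 active = activation at or above 40% of the spot to cytoplasm intensity ratio, with at least 20 cells analyzed; inconclusive = wells under 20 cells, flagged as cytotoxic or low count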
Target sequence (P30989 whole entry, looked up): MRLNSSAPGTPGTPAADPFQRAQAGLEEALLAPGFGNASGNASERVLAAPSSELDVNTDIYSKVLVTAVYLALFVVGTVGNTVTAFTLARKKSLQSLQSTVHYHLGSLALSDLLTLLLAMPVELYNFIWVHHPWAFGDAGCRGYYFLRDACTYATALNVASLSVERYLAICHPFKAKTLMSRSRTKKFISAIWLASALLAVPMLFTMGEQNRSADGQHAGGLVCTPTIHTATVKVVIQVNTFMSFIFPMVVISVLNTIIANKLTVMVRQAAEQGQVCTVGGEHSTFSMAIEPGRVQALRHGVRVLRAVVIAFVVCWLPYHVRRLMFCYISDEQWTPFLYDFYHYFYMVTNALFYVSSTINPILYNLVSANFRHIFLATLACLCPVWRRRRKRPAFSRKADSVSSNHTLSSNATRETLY
VLA-4 inh – inhibition in human VLA-4 binding assay, primary screen, VLA-4 allosteric modulator project, MLPCN library, flow cytometry, VLA-4 expressing cells | Integrin alpha-4 (Homo sapiens), P13612 | AID 2557, 2010 | ligand binding flow cytometry | actives 0.2% (n = 330,000) | inhibition, % (about 7 µM as worked out from the volumes in the protocol); in the data active = inhibition above about 50%
AI-2 QS modul – Vibrio harveyi AI-2 quorum sensing modulators, primary screen, JMH597 strain, luminescence/OD600 ratio. actives 0.4% (n = 300,000). activity change, % at 7.5 µM. AID 2094, 2009. Vibrio harveyi JMH597 AI-2 luminescence/OD600 ratio, 9 h; active compounds read low; strain lacks LuxN and CqsS sensors; 0 = neutral-control median; in the data active = activity change below about -75%, passing the limit was not always enough; inconclusive = no clear call, values can overlap the other calls;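 also: luminescence divided by OD600 gain over 9 h not by final OD600 alone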
JMH597 growth rt – Vibrio harveyi growth inhibition, confirmation, counter-screen for AI-2 quorum sensing project, JMH597 strain, OD600 absorbance | 9 h; lacks LuxN and CqsS sensors | actives 1% (n = 750) | growth inhibition, % at 7.5 µM | shares compounds with AI-2 QS modul;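 active = every replicate shows growth inhibition above 50%; inconclusive = at least half, but not all, replicates pass that cutoff; inactive = fewer than half of replicates pass it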
BB721 lum counter – luminescence inhibition in constitutive-on V. harveyi, confirmation, counter-screen for LuxS inhibitor project, strain BB721, luminescence readout; Vibrio harveyi BB721 luminescence, 9 h; actives 95% (n = 750); shares compounds with AI-2 QS modul; inhibition, % at 7.5 µM;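 active = inhibition above about 80% in every replicate, not just on average, limit read from the data; inconclusive = at least half of replicates past the limit, but not all; inactive = fewer than half of replicates past the limit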
BB721 growth rt – growth inhibition of V. harveyi BB721, confirmation, cytotoxicity control for AI-2 quorum sensing inhibitors, strain BB721, absorbance OD600. shares compounds with AI-2 QS modul. Vibrio harveyi BB721 growth, 9 h. growth inhibition, % at 7.5 µM. actives 3% (n = 750). AID 2728, 2010;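 active = every replicate shows growth inhibition above 50%; inconclusive = at least half but not all replicates above 50% inhibition; inactive = under half of replicates above 50% inhibition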
JMH597 AI-2 mod – Vibrio harveyi AI-2 signaling luminescence modulation – JMH597 strain, confirmation | shares compounds with AI-2 QS modul | actives 97% (n = 750) | inhibition, % at 7.5 µM | Vibrio harveyi JMH597 AI-2 quorum sensing luminescence, 9 h; luxN and CqsS knockout, AI-2 only | AID 2736, 2010;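 active = every replicate shows more than 75% inhibition of signal versus neutral control wells; inconclusive = half to three quarters of replicates exceed 75% inhibition; inactive = fewer than half of replicates exceed 75% inhibition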
Hits are given with their value; 0 = inactive; ? = inconclusive; - = not tested or not shown. Compounds with a hit are over-represented: about 1.1% of the library has one in this group of screens.

SMILES | Pemphigus Ab inh | NTR1 agonist | VLA-4 inh | AI-2 QS modul | JMH597 growth rt | BB721 lum counter | BB721 growth rt | JMH597 AI-2 mod
O=C(OCc1ccccc1F)c1cc(S(=O)(=O)N2CCCCC2)ccc1N1CCOCC1 | 0 | - | - | - | - | - | - | -
Cc1cc(C)cc(NC(=O)CN2C(=O)NC(C)(c3ccccc3)C2=O)c1 (stereo unspecified) | 0 | 0 | 0 | -83 | 0 | 86 | 0 | 92
Nc1nc(SCC(=O)c2ccc(Oc3ccccc3)cc2)n[nH]1 | 0 | 0 | 0 | -94 | 0 | 97 | 0 | 98
Cc1ccc(CNC(=O)Nc2cccc(C)c2)cc1 | 0 | 0 | 0 | -90 | 0 | 99 | 0 | 99
O=C(Nc1ccccn1)c1ccc([N+](=O)[O-])o1 | 0 | 0 | 0 | ? | - | - | - | -
CN(C)c1ccc(N2CC(C)(C)C2=O)cc1 | 0 | 0 | 0 | 0 | - | - | - | -
Cc1ccc(NC(=O)CCC(=O)c2cccs2)c(O)c1 | 0 | 0 | 0 | -82 | 0 | 93 | 0 | 95
CC[C@]12c3[nH]c4ccc(Cl)cc4c3CCN1C(=O)[C@@H](CC(=O)NC/C=C(\C)CCC=C(C)C)C[C@@H]2C(=O)N1CCN(C(=O)C2CC2)CC1 | 0 | 0 | - | - | - | - | - | -
COc1ccc(-c2nnc3sc(CN4C(=O)c5ccccc5C4=O)nn23)cc1 | 0 | 0 | 0 | 0 | - | - | - | -
CCOC(=O)N1CCN(S(=O)(=O)N2CCCC(C(=O)NCc3ccc(C)cc3)C2)CC1 (stereo unspecified) | 0 | - | - | - | - | - | - | -
COc1cc(/C=C2/SC(=S)N(CCC(=O)Nc3cccnc3)C2=O)cc(OC)c1OC | 0 | - | - | - | - | - | - | -
O=C(Cn1nnc2ccccc2c1=O)NC1CCCc2ccccc21 (stereo unspecified) | 0 | 0 | 0 | 0 | - | - | - | -
NS(=O)(=O)c1ccc(NC(=O)CN2C(=O)c3ccccc3C2=O)cc1 | 0 | 0 | 0 | -84.1 | 0 | 93.0 | 0 | 95.6
O=S(=O)(c1ccc2ccccc2c1)N1CCN(C(=S)Nc2ccccc2F)CC1 | 0 | 0 | 0 | -97 | 0 | 100 | 0 | 100
O=C(c1ccccc1)c1ccc(N2CCN(C(=O)c3ccc(F)cc3F)CC2)c(F)c1 | 0 | - | - | - | - | - | - | -
Nc1cccc(C(=O)Nc2cccc3ncccc23)c1 | 0 | 0 | 0 | ? | 0 | 0 | 0 | 0
Cc1cc(NS(=O)(=O)c2ccc(C(C)C)cc2)no1 | 0 | 0 | 0 | -86 | 0 | 87 | 0 | 100
CCCCCC(=O)N1C[C@@H](n2cc(-c3ccc(F)cc3)nn2)[C@H](O)C[C@@H]1c1ccc(OC)cc1 | 0 | - | - | - | - | - | - | -
O=C(NCc1ccc(F)cc1)Nc1cccc(Cl)c1 | 0 | 0 | 0 | -94 | 0 | 98 | 0 | 99
COc1ccc(OCC(=O)Nc2ccc(S(=O)(=O)Nc3cc(C)on3)cc2)cc1 | 0 | 0 | 0 | -84 | 0 | 91 | 0 | 92
CC(=O)c1cccc(NC(=O)CN2C(=O)c3ccccc3C2=O)c1 | 0 | 0 | 0 | -96 | 0 | 99 | 0 | 100
Cc1cc(=O)c(C(=O)Nc2cccc(C(=O)NC3CC3)c2)nn1-c1ccccc1 | 0 | - | - | - | - | - | - | -
O=C(Cn1cnc2cc([N+](=O)[O-])ccc2c1=O)Nc1ccc2c(c1)CCC2 | - | 0 | 0 | 0 | - | - | - | -
Cc1c(Br)c(C(=O)NNC(=O)c2ccc(C(C)(C)C)cc2)nn1C | 0 | 0 | 0 | -88 | 0 | 96 | 0 | 97
COc1cccc(OCC(O)CN2CCC(CN3C(=O)c4cccc5cccc(c45)C3=O)CC2)c1 (stereo unspecified) | 0 | 0 | 0 | 0 | - | - | - | -
SMILES | Pemphigus Ab inh | NTR1 agonist | VLA-4 inh | AI-2 QS modul | JMH597 growth rt | BB721 lum counter | BB721 growth rt | JMH597 AI-2 mod
CC(=O)c1ccc(NC(=O)CCc2ccc(C)o2)cc1 | 0 | 0 | 0 | -88.1 | 0 | 94.7 | 0 | 96.4
O=C(O)c1ccc(N/N=C/C=C/c2ccccc2)cc1 | 0 | 0 | 0 | -84 | 0 | 98 | 63 | 98
Cc1ccc2c(=O)n3c(nc2c1)C(C)NC(=O)c1cccnc1-3 (stereo unspecified) | 0 | - | - | - | - | - | - | -
COc1cc(C2c3c(oc4ccccc4c3=O)C(=O)N2Cc2ccco2)ccc1O (stereo unspecified) | 0 | 0 | 0 | 0 | - | - | - | -
O=C(CN1C(=O)c2ccccc2S1(=O)=O)Nc1ccc(S(=O)(=O)N2CCCCC2)cc1 | 0 | 0 | 0 | -85 | 0 | 96 | 0 | 98
CC1(C)COC(Cc2ccccc2)=N1 | 0 | - | - | - | - | - | - | -
COC(=O)N/N=C/c1ccc(Oc2ccccc2)cc1 | 0 | 0 | 0 | -85.3 | 0 | 94.7 | 0 | 95.5
O=C(CCC(=O)N1CCN(c2ccccc2F)CC1)N1CCN(c2ccc(F)cc2)CC1 | 0 | 0 | 0 | 0 | - | - | - | -
CCOC(=O)Nc1ccc(Oc2ccccc2)cc1 | 0 | 0 | 0 | -94.9 | 0 | 99.3 | 0 | 99.4
CCOC(=O)c1cccc(NC(=S)NCc2ccc(C)cc2)c1 | 0 | 0 | 0 | -85 | 0 | 89 | 0 | 91
O=C(CN1C(=O)c2ccccc2S1(=O)=O)Nc1ccc(S(=O)(=O)N2CCCC2)cc1 | 0 | 0 | 0 | -95 | 0 | 98 | 0 | 98
Cc1ccc(Cc2nc(-c3ccncc3)no2)cc1 | 0 | 0 | 0 | 0 | - | - | - | -
CCn1c(SCc2ccccc2)nnc1-c1ccc(S(=O)(=O)N2CCCCC2)cc1 | 0 | 0 | 0 | ? | 0 | 88.8 | 0 | 94.4
CCCOc1ccc(N2C(=O)CC(SCCN)C2=O)cc1 (stereo unspecified) | - | 0 | 0 | -87.4 | 0 | 94.6 | 0 | 96.4
CCc1ccc(CCC(=O)Nc2ccc(C)c(C)c2)o1 | 0 | 0 | 0 | -87 | 0 | 93 | 0 | 96
O=C(Nc1ccc(S(=O)(=O)N2CCCC2)cc1)C1CCCCC1 | 0 | 0 | 0 | -83 | 0 | 93 | 0 | 96
Cc1ccc(Oc2ccc(NC(=O)CSc3n[nH]c(N)n3)cc2)cc1 | 0 | 0 | 0 | -94 | 0 | 95 | 0 | 98
CN(CC(=O)Nc1ccc(Cl)c(C(F)(F)F)c1)C(=O)c1cccc(N2C(=O)CCC2=O)c1 | - | 0 | 0 | - | - | - | - | -
CCc1ccc(NC(=O)CCc2ccc(C)o2)cc1 | 0 | 0 | 0 | ? | - | - | - | -
O=C(Cn1cnc2ccccc2c1=O)Nc1ccc2c(c1)CCC2 | 0 | 0 | 0 | -82.6 | 0 | 98.8 | 0 | 99.0
COc1ccc(CNC(=O)NC2CCCCC2)cc1 | 0 | 0 | 0 | -87 | 0 | 92 | 0 | 95
O=C(c1ccco1)N1CCN(Cc2ccc(F)cc2)CC1 | 0 | 0 | 0 | - | - | - | - | -
CCOc1ccc(NC(=O)CSc2nc3c([nH]c4ccccc43)c(=O)n2C)cc1 | 0 | 0 | 0 | 0 | - | - | - | -
